The record followed here is ChEMBL document CHEMBL3988442, “University of Dundee, Small-Polar-MMV Screening Library” (2021).

Experiment [1] concerns the target T1, Aspartate--tRNA(Asp/Asn) ligase (Mycobacterium tuberculosis (strain ATCC 25618 / H37Rv)) (UniProt P9WFW3). Further: in the data most compounds retested in dose-response had high values.
T1 sequence (whole entry): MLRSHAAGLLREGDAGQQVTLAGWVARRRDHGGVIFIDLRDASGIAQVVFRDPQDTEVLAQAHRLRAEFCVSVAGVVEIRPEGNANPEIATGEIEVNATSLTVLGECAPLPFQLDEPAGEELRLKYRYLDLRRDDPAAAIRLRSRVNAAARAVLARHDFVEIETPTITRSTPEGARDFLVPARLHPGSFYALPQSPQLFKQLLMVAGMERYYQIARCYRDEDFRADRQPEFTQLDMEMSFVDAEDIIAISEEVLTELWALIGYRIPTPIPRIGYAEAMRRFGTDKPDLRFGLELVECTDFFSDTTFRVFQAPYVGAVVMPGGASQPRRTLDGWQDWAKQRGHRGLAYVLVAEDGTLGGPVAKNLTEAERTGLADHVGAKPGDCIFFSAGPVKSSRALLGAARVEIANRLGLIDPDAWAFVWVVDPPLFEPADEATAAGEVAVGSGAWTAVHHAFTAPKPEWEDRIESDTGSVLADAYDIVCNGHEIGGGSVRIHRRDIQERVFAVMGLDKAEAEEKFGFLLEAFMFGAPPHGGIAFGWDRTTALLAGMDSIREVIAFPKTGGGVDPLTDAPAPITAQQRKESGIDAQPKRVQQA
The experiment can be described thus: Assay for Asp RNA synthetase-1 from Mycobacterium tuberculosis. Format: functional. More on the design: scale not given: direction of the effect not stated beside the values. To be noted: 30 µM.

For experiment [2], the target named is Shiga toxin 2 (Escherichia coli O157:H7) (UniProt P09385+P09386). The experiment can be described thus: E. coli 0.157:H7 Shiga Toxin SOP - stx2 screening assay. The settings on record: 30 µM. Format: functional. More on the design: scale not given: direction of the effect not stated beside the values.

Turning to `CCc1noc(CN2CCCC2c2noc(C3CC3)n2)n1` (stereo not given), the Percent Effect is 0.459% in experiment [1] and 12.9% in experiment [2].
On the same counts, the results for `CCN(Cc1ccc2c(c1)OCCO2)S(=O)(=O)N(C)C(C)C` are -0.607% and 9.34%.
On the same counts, the results for `CC(OCC1CC1)C(=O)N1CCCN(c2ncccc2C#N)CC1` (stereo not given) are 2.42% and 27.5%.
On to `CN1CCCN(C(=O)NCc2csc(Br)c2)CC1`, for which the Percent Effect was found to be 0.175% in experiment [1] and 14.5% in experiment [2].
With `COCCNC(=O)NCc1ccc(OC(C)C)c(F)c1`, the Percent Effect in experiment [1] was -1.07%; in experiment [2] it was 29.6%.
